# Test results reported in PubChem BioAssay (Tox21).
# Values without a mark were called inactive. The source made the active and inactive calls. Calls follow the shape of the full dose curve.
# Molecular target: Gonadotropin-releasing hormone receptor (Homo sapiens) (UniProt P30968)
# Assay: Human gonadotropin-releasing hormone receptor (GnRHR) small molecule agonists, calcium flux assay in GnRHR-HEK293 cells (AID 1920063); also: nearly all actives have a fitted effect of over 35% in size
# Details: calcium flux fluorescence, agonist mode; series mostly up to 57.6 µM; activity change: at the top concentration
# Description: National Center for Advancing Translational Sciences [NCATS]
# Division of Preclinical Innovation [DPI]
# U.S. Environmental Protection Agency [EPA]
# National Institutes of Environmental Health Sciences [NIEHS]
# National Toxicology Program [NTP]
# U.S. Food and Drug Administration [FDA]
# Gonadotropin-releasing hormone receptor (GnRHR) is a G-protein-coupled receptor (GPCR) and acts (through phospholipase C) to increase intracellular inositol trisphosphate and then release intracellular calcium stores. Cell-based GnRHR-Hek293 calcium influx assay is using HEK293 cells that have been genetically engineered to express the human GnRHR, which activity can be measured by calcium signaling. A compound/drug can activate (agonist) GnRHR that can be monitored by levels of intracellular calcium.
# GnRHR-HEK293 cells developed by Codex Corp contain human GnRHR reporter gene, which was stably integrated into HEK 293 cells. The compound activation can be detected by fluorescence intensity via calcium flux assay. This cell line has been used to screen the Tox21 10K compound library to identify GnRHR agonists.
# GnRHR-Hek293 cells were dispensed at 1500cells/4uL/well in 1536-well black wall/clear bottom plates using a multidrop dispenser. After the assay plates were incubated at a 37 C/5% CO2 incubator for 18 hours, 4 uL of Calcium Dye Solution was added to each well. The plates were incubated at 37 C for 1 hour. For agonist mode, 23 nL of compounds dissolved in DMSO, positive controls or DMSO only was transferred to the assay plate by a pin tool station. The fluorescence intensity in the plates was measured using FDSS 7000EX kinetic plate reader with a filter set of Ex/Em=480/540 for 3 min at 1 sec intervals. Each test compound was measured at 15 concentrations and in triplicates.
# % is scaled to controls: 0 for no effect and ±100 for the full control effect.
# Gonadotropin-releasing hormone receptor (Homo sapiens), sequence (P30968 whole entry, looked up): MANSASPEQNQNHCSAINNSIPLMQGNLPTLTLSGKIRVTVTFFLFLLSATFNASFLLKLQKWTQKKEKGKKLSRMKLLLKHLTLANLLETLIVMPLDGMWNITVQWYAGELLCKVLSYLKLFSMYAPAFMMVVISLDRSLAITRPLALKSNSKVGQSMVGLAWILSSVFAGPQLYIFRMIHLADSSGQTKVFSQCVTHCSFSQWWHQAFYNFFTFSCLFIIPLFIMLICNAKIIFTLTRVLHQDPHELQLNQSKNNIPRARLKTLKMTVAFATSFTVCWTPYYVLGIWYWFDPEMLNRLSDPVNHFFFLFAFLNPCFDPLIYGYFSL
Compound,Potency,activity change
CCCCCCCCOC(=O)c1ccccc1C(=O)OCCCCCCCC,inactive,–
C[Si](Cn1cncn1)(c1ccc(F)cc1)c1ccc(F)cc1,inactive,–
COc1cc(OC)nc(NC(=O)NS(=O)(=O)c2ncccc2C(=O)N(C)C)n1,–,0.169%
CC(=[OH+])/C=C(/C)[O-].CC(=[OH+])/C=C(\C)[O-].CC(=[OH+])/C=C(\C)[O-].[Al],–,2.74%
CN(N=O)c1ccccc1,inactive,–
O=C(CBr)c1ccc(O)cc1,–,-0.0423%
CCCCOC(=O)COC(=O)c1ccccc1C(=O)OCCCC,inactive,–
CC(C)(C)OOC(=O)c1ccccc1,inactive,–
O=C(Cl)CCl,–,-2.35%
CC(C)(c1ccccc1)c1cc(-n2nc3ccccc3n2)c(O)c(C(C)(C)c2ccccc2)c1,–,"0.0548% [at 26.4 µM, stronger effect = higher value]"
CCC[CH2][Sn]([Cl])([Cl])[CH2]CCC,inactive,–
Cc1cccc(N)c1N,inactive,–
NC(=O)CF,–,-0.577%
Cc1ccc(N)cc1Cl,inactive,–
Cc1ccc(Cl)c(O)c1,–,"-0.595% [at 26.4 µM, stronger effect = higher value]"
C[C@H]1CCCC(=O)CCC/C=C/c2cc(O)cc(O)c2C(=O)O1,inactive,–
O=C1C(Cl)=C(Cl)C(=O)C(Cl)=C1Cl,–,11.3%
NC(=O)O,–,0.0494%
COc1c(C(C)(C)C)cc([N+](=O)[O-])c(C)c1[N+](=O)[O-],–,0.45%
COc1ccccc1N,inactive,–

Compound,Potency,activity change
O=[N+]([O-])CCO,–,-2.1%
CC(C)(C)C(=O)C(Cl)Cl,–,2.17%
CCCCCC[n+]1ccccc1,inactive,–
COC(=O)NC(=S)Nc1ccccc1NC(=S)NC(=O)OC,inactive,–
CC(C)(C1CCC(O)CC1)C1CCC(O)CC1 (stereo not given),–,2.94%
CCBr,–,-1.6%
O=C(NCc1cccnc1)Nc1ccc([N+](=O)[O-])cc1,–,-1.07%
C=CC(=O)OC(C)(C)C,–,0.569%
ClCC(Cl)(Cl)Cl,–,1.07%
CCCCOC(=O)c1ccccc1C(=O)O,–,-0.42%
C=CCCl,–,-1.22%
ClC1=C(Cl)[C@]2(Cl)[C@@H]3[C@@H](Cl)[C@H](Cl)C[C@@H]3[C@@]1(Cl)C2(Cl)Cl,–,-0.0094%
Cc1ccc(OP(=O)(Oc2ccc(C)cc2)Oc2ccc(C)cc2)cc1,inactive,–
COc1ccc2c3c1O[C@H]1[C@@H](O)C=C[C@H]4[C@@H](C2)N(C)CC[C@@]341,inactive,–
Cc1ccc(N)c(C)c1,inactive,–
OCC1CO1 (stereo not given),inactive,–
O=C(Cl)c1ccccc1,–,0.197%
CN1CC[C@]23c4c5ccc(O)c4O[C@H]2[C@@H](O)CC[C@H]3[C@H]1C5,–,2.36%
O=C(CCN1CC1)OCC(CO)(COC(=O)CCN1CC1)COC(=O)CCN1CC1,–,0.0961%
Nc1ccc(-c2ccc(N)cc2)cc1,inactive,–
